Several values for one entry are separate records, joined by “and”; a condition that tells them apart may be missing. Identical values can stand only once. The source holds several records for some structures; these can differ, active in one and inactive in another. Activity calls are given as the source filed them. A call without a number means that no potency is given here. Unless noted, calls come from the whole dose curve; as a rule, active = well fitted curve in the direction sought with a large enough effect in the repeat runs; inconclusive = weak or mixed curves; inactive = no such curve, though single readings can be large; an effect the other way counts as inactive or inconclusive.
How the values were obtained:
[1] = qHTS assay to identify small molecule antagonists of the glucocorticoid receptor (GR) signaling pathway - cell viability counter screen (AID 720693); note: nearly all actives have a fitted effect of over 55% in size; note: potency is the fitted concentration of half-maximal effect
[2] = qHTS assay for identifying genotoxic compounds that show differential cytotoxicity against isogenic chicken DT40 cell lines with known DNA damage response pathways - Rev3 mutant cell line (AID 743014); note: nearly all actives have a fitted effect of over 55% in size; note: potency is the fitted concentration of half-maximal effect
[3] = qHTS assay for identifying genotoxic compounds that show differential cytotoxicity against isogenic chicken DT40 cell lines with known DNA damage response pathways - Rad54/Ku70 mutant cell line (AID 743015); note: nearly all actives have a fitted effect of over 60% in size; note: potency is the fitted concentration of half-maximal effect
[4] = qHTS assay to identify small molecule antagonists of the androgen receptor (AR) signaling pathway - cell viability counter screen (AID 743033; note: nearly all actives have a fitted effect of over 45% in size)
[5] = qHTS assay to identify small molecule antagonists of the androgen receptor (AR) signaling pathway using the MDA cell line - cell viability counter screen (AID 743041; note: nearly all actives have a fitted effect of over 45% in size)
How it was run: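 Using the breast carcinoma line MDA-kb2 AR-luc, test chemicals were co-incubated with R1881 for 16 h; CellTiter-Fluor reagent, added at 15.5 h, provided a fluorescence measure of live cells.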

[6] = qHTS assay to identify small molecule antagonists of the thyroid receptor (TR) signaling pathway - cell viability counter screen (AID 743064); note: nearly all actives have a fitted effect of over 50% in size; note: potency is the fitted concentration of half-maximal effect
How it was run: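 GH3.TRE-Luc rat pituitary cells dosed after 4 hr plating, co-stimulated with T3 at 1 nM final, incubated 23.5 h at 37 C. Viability measured in the same wells by CellTiter-Fluor fluorescence after 30 min further at 37 C.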

[7] = qHTS assay to identify small molecule antagonists of the thyroid receptor (TR) signaling pathway (AID 743065); note: nearly all actives have a fitted effect of over 55% in size; note: potency is the fitted concentration of half-maximal effect
How it was run: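 Antagonism measured as loss of luciferase signal in GH3 cells stably carrying a TRE-luciferase reporter, co-treated with compound and T3 (1 nM final) for 23.5 h at 37 C. Viability was read in the same well by CellTiter-Fluor.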

[8] = test system: thyroid hormone receptor (rat, GH3 cells); test: qHTS assay to identify small molecule agonists of the thyroid receptor (TR) signaling pathway (AID 743066; calls by dose curve)
[9] = qHTS assay to identify small molecule antagonists of the estrogen receptor alpha (ER-alpha) signaling pathway - cell viability counter screen (AID 743074; calls by dose curve; note: nearly all actives have a fitted effect of over 45% in size; note: potency is the fitted concentration of half-maximal effect)
[10] = biological target: Aromatase (Homo sapiens) (UniProt P11511); test: qHTS assay to identify aromatase inhibitors (AID 743083); note: nearly all actives have a fitted effect of over 55% in size; note: potency is the fitted concentration of half-maximal effect
[11] = biological target: Estrogen receptor (Homo sapiens) (UniProt P03372); test: qHTS assay to identify small molecule agonists of the estrogen receptor alpha (ER-alpha) signaling pathway (AID 743075; calls by dose curve); conditions: HEK293 ER-alpha-UAS-bla, beta-lactamase FRET ratio, 18 h; activation: at 70.1 µM (top of the series)
[12] = biological target: Estrogen receptor (Homo sapiens) (UniProt P03372); test: qHTS assay to identify small molecule agonists of the estrogen receptor alpha (ER-alpha) signaling pathway using the BG1 cell line (AID 743079); conditions: BG1Luc4E2 cells, ERE-luciferase agonist, 22 h; note: nearly all actives have a fitted effect of over 20% in size
[13] = qHTS assay to identify small molecule antagonists of the estrogen receptor alpha (ER-alpha) signaling pathway using the BG1 cell line (AID 743080; calls by dose curve;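 note: BG1 cells stimulated with 17beta-estradiol alongside compound; nearly all actives have a fitted effect of over 25% in size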)
How it was run: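 BG1-Luc-4E2 cells (endogenous full-length ER-alpha, 4xERE luciferase) hormone-starved 5 days in charcoal-stripped FBS, plated 4,000/well for 24 h, then compound plus 17beta-estradiol for 21.5 h at 37 C; ONE-Glo luminescence read.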

[14] = qHTS assay to identify small molecule antagonists of the estrogen receptor alpha (ER-alpha) signaling pathway using the BG1 cell line - cell viability counter screen (AID 743081);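 note: compound given together with 17beta-estradiol as the ER stimulus; nearly all actives have a fitted effect of over 45% in size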; note: potency is the fitted concentration of half-maximal effect
[15] = biological target: Estrogen receptor (Homo sapiens) (UniProt P03372); test: qHTS assay to identify small molecule antagonists of the estrogen receptor alpha (ER-alpha) signaling pathway (AID 743069; active = well fitted curve in the direction sought with a large enough effect in the signal ratio in the repeat runs, not every such curve was filed as active; inconclusive = weak or mixed curves, or effect the other way; inactive = no such curve, though single readings can be large or run the other way; the % refers to the signal ratio; note: potency is the fitted concentration of half-maximal effect)
How it was run: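 Fluorescence intensity from a beta-lactamase FRET substrate served as the read-out. Cells: HEK293 with stably integrated ER-alpha-UAS-bla reporter. Agonist 17beta-estradiol was co-added with compounds; incubation 18 hr at 37C, substrate 2 hr at room temperature.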

[16] = biological target: Androgen receptor (Homo sapiens) (UniProt P10275); test: qHTS assay to identify small molecule antagonists of the androgen receptor (AR) signaling pathway (AID 743035; active = well fitted inhibition curve with a large enough effect in the signal ratio in the repeat runs, not every such curve was filed as active; inconclusive = weak or mixed curves, or effect the other way; inactive = no such curve, though single readings can be large or run the other way; the % refers to the signal ratio)
How it was run: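 Antagonist mode: AR-bla HEK293 cells co-treated with test compounds and agonist R1881 for 16 h at 37C, 5% CO2. Beta-lactamase activity read as FRET fluorescence after 2 h room-temperature substrate loading.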

[17] = biological target: Androgen receptor (Homo sapiens) (UniProt P10275); test: qHTS assay to identify small molecule agonists of the androgen receptor (AR) signaling pathway (AID 743036; active = well fitted activation curve with a large enough effect in the signal ratio in the repeat runs, with a control signal flat, not every such curve was filed as active; inconclusive = weak or mixed curves, or effect the other way; inactive = no such curve, though single readings can be large or run the other way; the % refers to the signal ratio)
How it was run: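 AR-UAS-bla HEK293 cells, plated 4 h before dosing, were treated with compound for 16 h at 37C. beta-Lactamase reporter read after 2 h with LiveBLAzer B/G FRET substrate at room temperature.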

[18] = biological target: Androgen receptor (Homo sapiens) (UniProt P10275); test: qHTS assay to identify small molecule agonists of the androgen receptor (AR) signaling pathway using the MDA cell line (AID 743040; note: nearly all actives have a fitted effect of over 20% in size)
How it was run: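 Stable MMTV-luciferase reporter in MDA-kb2 cells; note the promoter carries GR as well as AR response elements. 16 h compound treatment, 37C, 0% CO2; ONE-Glo luminescence endpoint.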

[19] = biological target: Androgen receptor (Homo sapiens) (UniProt P10275); test: qHTS assay to identify small molecule antagonists of the androgen receptor (AR) signaling pathway using the MDA cell line (AID 743042; note: nearly all actives have a fitted effect of over 55% in size)
How it was run: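 Antagonist mode: compounds plus R1881 agonist added to MDA-kb2 AR-luc cells, incubated 16 h at 37C. Luciferase reporter luminescence quantified, with multiplexed CellTiter-Fluor readout for cell viability.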

Sequence of Aromatase (Homo sapiens) (P11511 whole entry, looked up): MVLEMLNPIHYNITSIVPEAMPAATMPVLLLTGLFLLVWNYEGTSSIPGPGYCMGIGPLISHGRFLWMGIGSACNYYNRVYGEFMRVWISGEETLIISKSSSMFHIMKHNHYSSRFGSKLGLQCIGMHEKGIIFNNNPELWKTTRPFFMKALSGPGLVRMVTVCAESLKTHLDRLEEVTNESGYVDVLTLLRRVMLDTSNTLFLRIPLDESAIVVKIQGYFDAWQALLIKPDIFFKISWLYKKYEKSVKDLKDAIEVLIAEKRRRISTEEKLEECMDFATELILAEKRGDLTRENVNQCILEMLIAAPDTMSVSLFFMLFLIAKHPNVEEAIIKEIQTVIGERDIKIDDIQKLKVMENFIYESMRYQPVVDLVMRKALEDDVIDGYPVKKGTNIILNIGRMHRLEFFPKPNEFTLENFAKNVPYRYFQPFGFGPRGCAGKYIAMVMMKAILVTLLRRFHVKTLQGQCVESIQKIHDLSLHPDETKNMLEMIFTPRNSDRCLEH
Sequence of Estrogen receptor (Homo sapiens) (P03372 whole entry, looked up): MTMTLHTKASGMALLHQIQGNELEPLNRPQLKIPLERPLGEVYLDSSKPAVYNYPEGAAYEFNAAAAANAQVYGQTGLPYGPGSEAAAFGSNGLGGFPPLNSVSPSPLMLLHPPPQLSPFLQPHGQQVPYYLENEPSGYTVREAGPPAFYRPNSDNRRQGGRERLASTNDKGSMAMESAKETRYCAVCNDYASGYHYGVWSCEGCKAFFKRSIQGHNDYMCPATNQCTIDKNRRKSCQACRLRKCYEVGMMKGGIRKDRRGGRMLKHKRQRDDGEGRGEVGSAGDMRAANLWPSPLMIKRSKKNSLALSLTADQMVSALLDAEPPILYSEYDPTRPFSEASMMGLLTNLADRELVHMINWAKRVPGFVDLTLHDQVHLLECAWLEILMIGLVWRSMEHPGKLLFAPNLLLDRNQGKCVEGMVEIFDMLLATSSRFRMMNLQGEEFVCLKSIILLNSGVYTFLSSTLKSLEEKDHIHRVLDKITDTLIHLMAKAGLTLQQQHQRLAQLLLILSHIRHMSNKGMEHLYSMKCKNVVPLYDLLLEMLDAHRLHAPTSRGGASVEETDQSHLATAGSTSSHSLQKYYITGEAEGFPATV
Sequence of Androgen receptor (Homo sapiens) (P10275 whole entry, looked up): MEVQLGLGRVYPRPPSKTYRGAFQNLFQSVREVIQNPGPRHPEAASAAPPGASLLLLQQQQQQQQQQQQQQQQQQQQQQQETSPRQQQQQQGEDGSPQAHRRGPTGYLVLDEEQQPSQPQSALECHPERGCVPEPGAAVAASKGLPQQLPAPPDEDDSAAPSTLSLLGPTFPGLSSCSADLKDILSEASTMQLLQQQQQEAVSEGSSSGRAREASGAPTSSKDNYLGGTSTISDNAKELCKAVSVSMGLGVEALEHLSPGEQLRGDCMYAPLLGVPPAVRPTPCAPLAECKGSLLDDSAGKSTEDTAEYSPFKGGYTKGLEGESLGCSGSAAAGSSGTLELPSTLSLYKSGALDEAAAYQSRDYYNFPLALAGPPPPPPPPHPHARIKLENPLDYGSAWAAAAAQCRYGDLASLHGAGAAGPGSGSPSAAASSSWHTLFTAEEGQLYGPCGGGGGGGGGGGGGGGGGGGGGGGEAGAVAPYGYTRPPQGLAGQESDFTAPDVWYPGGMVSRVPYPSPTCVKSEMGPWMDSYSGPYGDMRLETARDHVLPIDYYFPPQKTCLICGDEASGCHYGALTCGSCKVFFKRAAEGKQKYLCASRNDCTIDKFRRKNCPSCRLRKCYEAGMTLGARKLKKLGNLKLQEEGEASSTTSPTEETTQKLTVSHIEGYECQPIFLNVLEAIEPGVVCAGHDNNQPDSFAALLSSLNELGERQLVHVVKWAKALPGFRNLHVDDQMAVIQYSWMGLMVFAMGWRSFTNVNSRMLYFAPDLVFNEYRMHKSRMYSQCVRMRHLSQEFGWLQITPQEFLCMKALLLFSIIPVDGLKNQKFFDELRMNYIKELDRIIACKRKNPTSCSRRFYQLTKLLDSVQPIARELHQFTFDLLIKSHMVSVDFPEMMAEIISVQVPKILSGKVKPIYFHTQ

Structure (SMILES)	Potency [1]	Potency [2]	Potency [3]	Potency [4]	Potency [5]	Potency [6]	Potency [7]	Potency [8]	Potency [9]	Potency [10]	Potency [11]	activation ([12]; at 70.3 µM (top of the series))	Potency [13]	Potency [14]	Potency [15]	Potency [16]	Potency [17]	Potency [18]	Potency [19]	activation ([12]; at 32.5 µM (top of the series))
S=c1[nH]c2ccccc2s1	inactive	29.8 µM (active) and 66.6 µM (active)	29.8 µM (active) and 64 µM (active)	inactive	inactive	inactive	inactive	inactive	inactive and 6.16 µM (active)	inactive	–	–	–	–	–	–	–	–	–	–
Fc1ccc(C(c2ccc(F)cc2)N2CCN(C/C=C/c3ccccc3)CC2)cc1	inactive	13.3 µM (active)	11.9 µM (active)	–	inactive	–	–	–	inactive	inactive	inactive	-22.9% (inactive)	inactive	inactive	–	–	–	–	–	–
CCOc1ccc2nc3cc(N)ccc3c(N)c2c1	inactive	26.6 µM (active)	26.6 µM (active)	inactive	inactive	–	–	inactive	inactive	–	–	-22.3% (inactive)	–	–	inactive	–	–	–	–	–
COc1cc(-c2ccc(N=C=O)c(OC)c2)ccc1N=C=O	inactive	inactive	inactive	inactive	inactive	inactive	inactive	inactive	inactive	inactive	–	–	–	inactive	–	–	–	–	–	–
C=C(C)C(=O)OCC[N+](C)(C)C	inactive	–	38.4 µM (active)	inactive	inactive	60.9 µM (active)	–	inactive	inactive	inactive	–	–	–	inactive	–	inactive	inactive	inactive	inactive	–
CCc1oc2ccccc2c1C(=O)c1cc(Br)c(O)c(Br)c1	13.4 µM (active)	–	–	inactive	inactive	–	26.6 µM (active)	inactive	inactive	inactive	inactive	-23.9% (inactive)	inactive	inactive	10.7 µM [inconclusive] (active)	–	–	inactive	inactive	–
CC(C)(C)C(=O)OCOC(=O)[C@@H]1N2C(=O)[C@@H](NC(=O)[C@H](N)c3ccccc3)[C@H]2SC1(C)C	inactive	inactive	inactive	–	inactive	inactive	inactive	inactive	inactive	inactive	inactive	–	inactive	inactive	inactive	–	–	–	–	0.598% (inactive)
CC[C@H]1O[C@]2(CC[C@@H]1C)C[C@@H]1C[C@@H](C/C=C(\C)C[C@@H](C)/C=C/C=C3\CO[C@@H]4[C@H](O)C(C)=C[C@@H](C(=O)O1)[C@]34O)O2	13.7 µM (active)	6.8 µM (active)	6.06 µM (active)	inactive	–	6.06 µM (active)	5.4 µM (active)	–	43.3 µM (active)	30.4 µM (active)	–	–	–	60.6 µM (active)	–	–	–	–	–	–

Source: PubChem BioAssay (Tox21)
